# Measurements: PubChem BioAssay (NCATS)
# Active and inactive are the calls of the source. Calls follow the shape of the full dose curve.
# Assays:
# Test in all cases: Confirmatory Screen for Target Class Profiling of Small Molecule Inhibitors of Methyltransferases (AID 1745852); as to activity change, negative = inhibition: % is scaled to controls: 0 for no effect and ±100 for the full control effect
# [1] = molecular target: Catechol O-methyltransferase (Homo sapiens) (UniProt P21964); settings: MTase-Glo luminescence, SAH detection, recombinant enzyme; measured here: COMT max response; stronger effect = lower value
# Catechol O-methyltransferase (Homo sapiens), sequence (P21964 whole entry, looked up): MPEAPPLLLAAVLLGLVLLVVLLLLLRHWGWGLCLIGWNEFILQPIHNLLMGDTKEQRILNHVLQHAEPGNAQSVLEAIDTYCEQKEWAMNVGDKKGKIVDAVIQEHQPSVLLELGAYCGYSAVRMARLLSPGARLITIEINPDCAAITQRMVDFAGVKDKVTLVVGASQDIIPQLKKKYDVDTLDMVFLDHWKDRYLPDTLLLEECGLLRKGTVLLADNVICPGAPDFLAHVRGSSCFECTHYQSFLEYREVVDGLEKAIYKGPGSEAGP
# [2] = molecular target: Guanidinoacetate N-methyltransferase (Homo sapiens) (UniProt Q14353); settings: MTase-Glo luminescence, SAH detection, recombinant enzyme; activity change, negative = inhibition: at 57.3 µM (top of the series) unless noted; series mostly up to 57.3 µM
# [3] = molecular target: Nicotinamide N-methyltransferase (Homo sapiens) (UniProt P40261); settings: MTase-Glo luminescence, SAH detection, recombinant enzyme; measured here: NNMT max response; stronger effect = lower value
# Nicotinamide N-methyltransferase (Homo sapiens), sequence (P40261 whole entry, looked up): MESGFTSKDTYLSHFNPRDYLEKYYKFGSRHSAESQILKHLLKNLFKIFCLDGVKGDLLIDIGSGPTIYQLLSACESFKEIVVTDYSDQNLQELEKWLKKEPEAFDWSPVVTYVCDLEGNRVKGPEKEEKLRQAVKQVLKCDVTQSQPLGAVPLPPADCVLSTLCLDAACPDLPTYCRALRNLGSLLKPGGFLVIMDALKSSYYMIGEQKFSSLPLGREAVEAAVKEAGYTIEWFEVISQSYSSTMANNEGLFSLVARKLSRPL
# [4] = molecular target: Phenylethanolamine N-methyltransferase (Homo sapiens) (UniProt P11086); settings: MTase-Glo luminescence, SAH detection, recombinant enzyme; measured here: PNMT max response; stronger effect = lower value
# Phenylethanolamine N-methyltransferase (Homo sapiens), sequence (P11086 whole entry, looked up): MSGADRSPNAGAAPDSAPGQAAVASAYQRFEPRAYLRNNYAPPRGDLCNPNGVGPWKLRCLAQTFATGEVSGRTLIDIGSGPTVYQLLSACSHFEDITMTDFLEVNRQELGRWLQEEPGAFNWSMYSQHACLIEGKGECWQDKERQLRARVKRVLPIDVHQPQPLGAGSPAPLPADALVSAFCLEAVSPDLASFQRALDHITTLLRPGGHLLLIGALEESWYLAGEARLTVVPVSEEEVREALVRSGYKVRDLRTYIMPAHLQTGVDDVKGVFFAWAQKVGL
# Potency is read from the fitted curve at half-maximal effect.
Compound,activity [1],"activity change, negative = inhibition [2]",activity [3],activity [4],Potency [2]
FC(F)(F)c1cccc(-c2nccn3c(C4CN(Cc5ccc6cn[nH]c6c5)C4)ncc23)c1,0.457%,4.1%,-12.8%,-2.02%,
CN(CCCNC(=O)Cn1ccc2cc(S(=O)(=O)N3CCCCC3)ccc21)C1CCCCC1,1.24%,0.637%,-1.2%,0.276%,
OCC1(Cc2ccccc2)CCCN(Cc2cn[nH]c2-c2ccc(F)cc2)C1 (stereo not given),5.88%,4.38%,0.855%,5.69%,
Cn1ccc(Nc2cc3c(cn2)CN(CCc2ccccc2)CCN3)n1,-0.459%,-0.578% [at 85.7 µM],-5.86%,-38.8%,
c1ccc(CN2CCc3c(sc4ncnc(N5CCOCC5)c34)C2)cc1,-7.7%,-10.8%,-44.8%,-7.28%,
CCn1cc(CN2CCCC23CCN(c2cc(C)nc4ccccc24)CC3)c(C)n1,3.11%,4.01%,-3.44%,6.12%,
Cc1cnc(CCNC(=O)Nc2ccc3c(c2)OCCO3)n1C1CCC1,2.74%,-0.0713%,-5.7%,1.37%,
COc1ccc(-c2nc3ccccc3[nH]2)cc1,-76.2%,,-74.3%,-79.7%,15.2 µM (active)
COc1ccc(-c2[nH]nc3ncc(C(=O)N4CCC(c5ccccc5)CC4)nc23)c(C)c1,-39.6%,-20.4% [at 85.7 µM],-23.9%,-53.6%,
Cc1cccc(N2CCN(C(=O)c3ccc4c(=O)[nH]c5c(C(=O)NC(C)C)sc(=S)n5c4c3)CC2)c1C,-37.2%,0.0257%,-76.7%,-28.7%,
CN1CCCC2(C1)CN(C)c1ccc(C(=O)NCC3CCCCC3)cc12 (stereo not given),1.14%,-0.167% [at 85.7 µM],-10.6%,-0.542%,
COc1ccc(CCNC(=O)c2ccc3c(=O)nc4c(-c5cccc(F)c5)n[nH]n4c3c2)cc1OC,-16%,,-27.1%,-14.6%,10.8 µM (active)
CC(C)c1nccn1CCCNc1nc(-c2ccncc2)nc2c1cnn2C,-28.8%,-15.2%,-20.9%,-44.2%,
COCCCN1C(=O)c2cc3c(OC)ccc(OC)c3n2CC1(C)C(=O)NC1CCCCC1 (stereo not given),-9.18%,-5.66%,-20.2%,-10%,
COc1ccc(OCc2cc(C(=O)NC(CO)C(C)C)no2)c2ccccc12 (stereo not given),3.87%,1.38%,5.13%,0.331%,
O=C(CCc1nnc2n(CCc3ccccc3)c(=O)c3ccccc3n12)N1CCN(C2CCCCC2)CC1,0%,0%,-47.4%,0.426%,
COc1cccc(CN2C(=O)c3nc4ccccc4n3CC2(C)C(=O)NC2CCC(C)CC2)c1 (stereo not given),-5%,0.902%,-42.5%,-8.56%,
CC(C)CCn1c(=O)c2ccccc2n2c(CCC(=O)N3CCN(c4ccccc4F)CC3)nnc12,1.06%,0%,-60.1%,-4.6%,
O=C(OCc1ccccc1)N1CCOCC12CCN(Cc1c[nH]c3ccccc13)CC2,6.86%,9.15% [at 85.7 µM],5.55%,1.46%,
COc1cccc(-c2ccccc2NC(=O)C2CCN(CC=C(C)C)CC2)c1,0.831%,3.69%,-3.23%,-3%,
CC(C)c1ccc(NC(=O)Cn2c(=O)oc3cc(S(=O)(=O)NCc4ccccc4)ccc32)cc1,0%,0%,-3.77%,0%,
CC(C)CCN1CC2(CCCN(C(=O)c3ccn(C)c(=O)c3)C2)CCC1=O (stereo not given),5.04%,8.37%,3.97%,1.77%,
Cc1cc(-c2cc3c(cn2)N(C)CCN(C)C3)ccn1,5.42%,4.1% [at 114 µM],2.35%,3.56%,
CC1(C(=O)NC2CCCCCC2)Cn2c(c(-n3cccc3)c3ccccc32)C(=O)N1CC1CCCO1 (stereo not given),4.7%,0.126%,-46.9%,0%,
Cc1noc(C)c1-c1cc(-c2ccc(CN(C)C)cc2)cn2cncc12,-2.27%,-8.74% [at 85.7 µM],-10.7%,-3.78%,
CCCC1c2cccn2CCN1C(=O)Nc1cc(Cl)c(OC)cc1OC (stereo not given),-9.49%,-6.89%,-17.5%,-8.84%,
CCCC1c2cccn2CCN1C(=O)Nc1ccc(Br)c(C)c1 (stereo not given),-4.66%,-2.02%,-7.57%,-6.57%,
O=C(NCc1ccc(Cl)cc1)c1ccc2c(=O)[nH]c3c(C(=O)NC4CCCC4)sc(=S)n3c2c1,-32.6%,,-79.2%,-80.2%,42.9 µM (active)
O=C(O)c1ccc(Nc2nc3ccccc3n3cnnc23)cc1,-82.3%,,-79.6%,-46%,19.3 µM (active)
O=c1c2ccccc2n2c(-c3ccc(F)c(F)c3)nnc2n1Cc1ccccc1Cl,-2.11%,0%,-2.95%,-3.63%,
